USP1 inh = USP1/UAF1 (human) deubiquitinase inhibition | O94782 | recombinant USP1/UAF1, Ub-Rhodamine cleavage fluorescence | Potency, µM (titrated, usually from 57.1 µM), inactives show at the top dose activity change, negative = inhibition, most hits filed as inhibitors | 390,000 compounds, 0.23% hits | AID 743255; active = well fitted inhibition curve with a large enough effect; inconclusive = small, poorly fitted or top-dose-only effect; inactive = no such curve, though single readings can be large or run the other way; note: potency is the fitted concentration of half-maximal effect; % is set by controls: 0 for no effect and ±100 for the full control effect; nearly all actives have a fitted effect of over 60% in size
Target sequence (O94782 whole entry, looked up): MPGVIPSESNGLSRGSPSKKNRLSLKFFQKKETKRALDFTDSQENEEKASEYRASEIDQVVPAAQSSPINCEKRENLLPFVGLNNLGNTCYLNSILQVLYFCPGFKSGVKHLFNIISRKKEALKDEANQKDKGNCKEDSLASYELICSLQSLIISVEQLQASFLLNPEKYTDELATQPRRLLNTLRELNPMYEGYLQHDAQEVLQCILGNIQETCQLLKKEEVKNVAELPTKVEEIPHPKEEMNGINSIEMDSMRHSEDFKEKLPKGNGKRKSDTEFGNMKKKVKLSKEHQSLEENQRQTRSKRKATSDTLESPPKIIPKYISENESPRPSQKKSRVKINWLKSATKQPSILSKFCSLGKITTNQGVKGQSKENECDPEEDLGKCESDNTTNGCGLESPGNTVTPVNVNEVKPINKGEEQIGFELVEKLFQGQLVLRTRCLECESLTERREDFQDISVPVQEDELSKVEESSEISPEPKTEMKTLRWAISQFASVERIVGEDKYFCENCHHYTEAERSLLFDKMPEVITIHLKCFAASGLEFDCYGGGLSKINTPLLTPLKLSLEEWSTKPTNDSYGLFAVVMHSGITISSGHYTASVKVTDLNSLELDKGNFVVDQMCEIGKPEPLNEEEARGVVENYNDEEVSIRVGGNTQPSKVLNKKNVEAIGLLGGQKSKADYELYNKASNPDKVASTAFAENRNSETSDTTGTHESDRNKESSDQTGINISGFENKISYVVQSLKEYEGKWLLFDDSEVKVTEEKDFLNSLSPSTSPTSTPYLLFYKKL
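In this screen, compounds sit with the deubiquitinase complex (1nM) for 15 min at room temperature before Ub-Rho is added at 150nM final. Fluorescence rise is then followed for 6 reads every 60 seconds.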
TRHR agonist = TRH receptor (human) agonism. TRHR cells, calcium flux fluo-8, FDSS agonist mode. activation, % at 2 µM. 360,000 compounds, 0.18% hits. P34981; note: 0% is about no effect
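Fluo-8-loaded TRHR cells; 10 s baseline, compound added, kinetic Ca2+ fluorescence read 1/s, agonist mode.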
D1 antagonist = blocks dopamine activation of the human D1 receptor | P21728 | HEK293 TREx D1 cells, calcium flux, dopamine EC80; active compounds read low | activity change, negative = inhibition, % at 10 µM | 360,000 compounds, 3.2% hits; in the data active = activity change below about -30%; note: % is set by controls: 0 for no effect and ±100 for the full control effect
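Tetracycline-induced HEK293 T-REx cells with force-coupled D1 receptor were loaded with a no-wash calcium dye. Compound was added after a 10 s baseline and read kinetically for 180 s; EC80 dopamine was then added and calcium flux followed another 180 s.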
D1 PAM = human D1 dopamine receptor positive modulation. potentiation, % at 10 µM. HEK293 TREx D1 cells, calcium flux, dopamine EC20 potentiation. P21728. 360,000 compounds, 0.036% hits; in the data active = potentiation above about 30%; note: 0% is about no effect
D1 agonist = agonists of human D1 dopamine receptor | P21728 | HEK293 T-REx D1 cells, calcium flux, agonist mode | activation, % at 2 µM | 360,000 compounds, 1% hits | AID 504660; note: 0% is about no effect
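Agonism was scored from calcium flux recorded over 180 s (1 read/s) after pintool compound addition, following a 10-cycle baseline. Cells were inducible force-coupled HEK293 TREx D1, plated overnight at 30 C and loaded with no-wash calcium dye.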
TRHR PAM = allosteric enhancers of human TRH receptor; P34981; TRHR cells, fluo-8 calcium fluorescence, EC20 TRH enhancement; enhancement, % at 2 µM; 360,000 compounds, 0.66% hits; in the data active = enhancement above about 30%; note: 0% is about no effect
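Enhancer read-out: after compound pinning and an initial kinetic agonist-mode read, an EC20 of TRH (10 nM final) was injected and fluo-8 calcium signal (Ex 480/Em 530) followed at 1 s/cycle for 100 cycles in TRHR-expressing cells.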
* marks the source's active call; other numbers are inactive results; ? = inconclusive; . = no result shown. Most compounds without a hit are left out; they make up all but 4.4% or so of the library. Cut-off read from the data, not from the text of the source, unless noted: active = activation above about 30%; inactive = the rest.

SMILES | USP1 inh | TRHR agonist | D1 antagonist | D1 PAM | D1 agonist | TRHR PAM
Cc1ccc(NC(=O)c2oc3ccccc3c2NC(=O)C2CCCCC2)cc1 | -18% | -2 | 11 | -4 | 5 | 2
CCCCN1CC(c2nc3ccccc3n2CCCCOc2c(C)cccc2C)CC1=O (configuration not stated) | ? | 1 | -17 | -5 | 5 | 0
CCC(CC)C(=O)Nc1ccc(S(=O)(=O)N2CCC(c3nc4ccccc4s3)CC2)cc1 | 0% | 0 | 0 | -3 | -1 | 16
CCOc1ccc2oc(=O)cc(CN3CCN(Cc4ccc(F)cc4)CC3)c2c1 | -5% | 0 | -13 | -3 | 5 | -4
Cc1ccc(C(=O)c2cn[nH]c2-c2cc(Cl)ccc2O)cc1 | -16% | 0 | -19 | -4 | 58* | 3
COc1ccc(-c2noc(-c3ccc(N4CCN(c5ccc(OC)cc5)CC4)c([N+](=O)[O-])c3)n2)cc1 | -15% | 0 | 2 | -2 | 0 | -6
COc1ccccc1NC(=O)C(C)N(C)CCOc1ccccc1 (configuration not stated) | -24% | -1 | -20 | 2 | 14 | 19
Cc1ccccc1-c1ncc(CN2CCC(CO)(CCCc3ccccc3)CC2)cn1 | -10% | -2 | -55* | -3 | 10 | 8
CN(C)CCNc1ncnc2c1cnn2-c1ccc(Cl)cc1 | -2% | 1 | 0 | . | 33* | -5
CC1=C(C(N)=O)C(c2cccc(C)c2)n2nc(-c3cccc(C)c3)nc2N1 (configuration not stated) | 4% | 0 | 1 | 0 | 2 | 1
C=CCOC(=O)C1=C(C)NC(C)=C(C(=O)OCC=C)C1c1ccco1 | -8% | 0 | -30* | -15 | 3 | -6
CC1CCCN(S(=O)(=O)c2ccc(NC(=O)CNC3CCCC3)cc2)C1 (configuration not stated) | -3% | 0 | -16 | -5 | 1 | 29
CCc1cc2cccc(C)c2nc1SCC(=O)Nc1cc(C)on1 | -9% | 0 | 0 | -4 | 7 | 40*
O=C(NCCc1ccccc1)C(=O)NCC1(c2ccccc2)CCCC1 | -14% | 2 | -31* | -8 | 9 | 3
CCCCCCCC(=O)NNC(=O)Cc1ccccc1 | -20% | 0 | -54* | -1 | 2 | -4
Cc1cc(Nc2ccc(Cl)cc2)n2cnnc2n1 | -2% | -1 | 4 | -1 | 3 | -2
CCc1cc[n+](C2=C([O-])c3ccccc3C(=O)/C2=N\S(=O)(=O)c2cccs2)cc1 | 18µM* | 1 | -26 | -5 | 2 | 0
CCOC(=O)c1ccc(NC(=O)C(Cc2ccccc2)NS(=O)(=O)c2ccc(Br)s2)cc1 (configuration not stated) | -9% | 2 | -7 | 2 | 2 | 7
CC(=O)c1ccc(NC(=S)NC(=O)Cc2ccc(Cl)cc2)cc1 | -15% | 9 | -1 | 3 | 41* | -5
CCOc1cc(Br)cc(C2NC(=O)c3c(sc4c3CCN(C)C4)N2)c1O (configuration not stated) | -25% | 1 | -2 | -1 | 3 | -3
COc1ccccc1N1CCN(c2nc3ccc(C)cc3n3nnnc23)CC1 | -14% | -1 | -30* | -2 | 3 | -1
O=C(NNC(=O)c1cc(-c2ccncc2)nc2ccccc12)c1cccc(Cl)c1 | -18% | 0 | -41* | -4 | 3 | 4
CC1=C(C(=O)Nc2cc(C)cc(C)c2)C2(CCCCC2)OC1=O | -15% | 0 | 0 | -3 | 3 | 4
COc1cc(OC)cc(C(=O)NCCc2csc(-c3cccc(C)c3)n2)c1 | ? | -1 | -12 | -4 | 2 | 3
CCOC(=O)c1ccc(NC(=O)c2c(NCc3cccs3)sc3c2CCCCC3)cc1 | ? | 0 | 2 | -3 | 5 | 1
CCCc1cc(C(=O)N2CCCC(N3CCN(c4ccccc4C)CC3)C2)n(C)n1 (configuration not stated) | -29% | 0 | 6 | -9 | 2 | -5
CCOc1ccc(C(=O)N2CCC(c3nnc(-c4ccccc4OC)o3)CC2)cc1 | -27% | -2 | -4 | -2 | 0 | -1
Cc1ccccc1OCC(=O)Nc1nnc(S(=O)(=O)N(C)c2ccccc2)s1 | -13% | 0 | -13 | -3 | 1 | -3

Screening results (PubChem BioAssay)
